# Hits are enriched below; roughly 3.5% of the tested compounds scored in any of these assays.
# FBW7 act = FBW7 E3 ligase activators, primary screen, biochemical, AlphaScreen, human. F-box/WD repeat-containing protein 7 (Homo sapiens), Q969H0. AlphaScreen FBW7–phospho-cyclin E peptide binding, activator screen. normalized activity (activation), % at 26.1 µM. 0.13% of 650,000 active. AID 1259310, 2017; in the data active means normalized activity above about 1.9%;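 further: purified mutant Fbw7 with reduced substrate affinity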
# MITF primary = MITF inhibitors, primary screen, biochemical, AlphaScreen, human | Microphthalmia-associated transcription factor (Homo sapiens), O75030 | AlphaScreen MITF homodimerization, bead proximity signal | inhibition, % at 2.6 µM | 0.91% of 650,000 active | AID 1259374, 2018; in the data active means inhibition above about 50%
# GPR151 ag = activators of human GPR151, primary screen, cell-based, PathHunter beta-arrestin, luminescence. G-protein coupled receptor 151 (Homo sapiens), Q8TDV0. PathHunter beta-arrestin GPR151 cells. activation, % at 11.2 µM. 1% of 650,000 active; in the data active means activation above about 4.9%
# Target sequence (Q8TDV0 whole entry, looked up): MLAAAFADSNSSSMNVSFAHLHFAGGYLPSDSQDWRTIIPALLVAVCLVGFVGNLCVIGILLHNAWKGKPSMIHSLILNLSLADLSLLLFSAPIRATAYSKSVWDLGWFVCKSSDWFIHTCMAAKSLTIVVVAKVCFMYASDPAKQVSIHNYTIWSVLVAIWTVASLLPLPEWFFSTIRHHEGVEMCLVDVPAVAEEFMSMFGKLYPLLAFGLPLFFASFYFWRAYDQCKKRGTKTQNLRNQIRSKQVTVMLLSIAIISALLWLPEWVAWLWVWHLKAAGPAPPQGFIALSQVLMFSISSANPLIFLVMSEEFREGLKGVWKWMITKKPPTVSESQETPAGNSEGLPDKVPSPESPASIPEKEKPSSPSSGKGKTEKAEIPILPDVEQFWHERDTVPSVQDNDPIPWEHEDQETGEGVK
# TEAD-YAP inh = TEAD-YAP interaction inhibition, primary screen, TEAD-YAP interaction inhibitor project, luminescence, HEK-TIYL cells. TEAD-Gal4/YAP UAS-luciferase luminescence. inhibition, % at 9.12 µM. 1.4% of 640,000 active. AID 1259422, 2018; in the data active means inhibition above about 32%
# A number is an active result; . = inactive.
SMILES,FBW7 act,MITF primary,GPR151 ag,TEAD-YAP inh
Cc1ccc(C(=O)Nc2sc3c(c2C(N)=O)CCCCC3)o1,.,.,.,55
c1cc(-n2cnc3c(NC4CC4)nc(N4CCN(Cc5ccc6c(c5)OCO6)CC4)nc32)cs1,.,.,.,36.7
CCN(CC)CCNC(=O)CNC(=O)Cn1cnc2c(c1=O)C1CCCCC1S2 (configuration not stated),.,.,.,.
N#C/C(C(N)=O)=C1\Oc2c(cc(O)cc2-c2ccccc2)S1,.,.,.,37
Fc1ccccc1C1C=C(c2ccc(Br)cc2)Nc2nc3ccccc3n21 (configuration not stated),.,.,.,.
COc1ccc(S(=O)(=O)n2nc(OC(=O)c3ccc(C(C)(C)C)cc3)cc2N)cc1,.,.,.,.
O=C(c1ccco1)N1CCc2c(nc(N3CCCC3)[nH]c2=O)C1,.,.,.,.
CNc1nc(-c2ccc3c(c2)CC(C)N3S(C)(=O)=O)cs1 (configuration not stated),.,.,.,44.3
CCOCCCNC(=O)C1CCC(=O)N1Cc1cccnc1 (configuration not stated),.,.,.,.
Cc1cccc(NC(=O)C2C3C=CC4(O3)C2C(=O)N(C2CCCCC2C)C4C(=O)NC2CCCC(C)C2C)c1 (configuration not stated),.,.,.,.
Cc1nc2c(c(C)c1CCC(=O)N1CCCCCC1)c(=O)n(C)c(=O)n2C,.,.,.,51
Fc1ccccc1CN1CCCCCC1,.,.,.,.
COc1ccc(Br)cc1/C=C1\N=C(c2ccccc2F)OC1=O,.,.,.,.
COc1cnc(-c2ccccn2)nc1-c1ccccc1,.,.,.,40.3
COc1ccc(N2CCN(c3ncnc4sc(C)c(C)c34)CC2)cc1,.,.,.,.
NC(=O)c1ccc(-c2nc(Nc3ccc(N4CCOCC4)cc3)c3[nH]cnc3n2)cc1,.,.,.,73
O=C(Nc1sc2c(c1C(=O)O)CCC2)c1ccc(Br)cc1,.,.,.,.
CC(=O)c1cc(C(=O)NCc2c(C)ncc3c2CCN(C(=O)c2nonc2C)C3)cs1,.,.,.,.
COc1ccc(-c2nc(Nc3ccc(NC(C)=O)cc3)c3ncn(Cc4ccc(C(F)(F)F)cc4)c3n2)cn1,.,.,.,.
CCOc1ccc(/C=C2\C(=O)ON=C2c2ccc(Cl)cc2)cc1,.,59.3,.,.
CCCC(=O)N(CC(=O)Nc1sc(C)c(C)c1C(N)=O)Cc1ccc(F)cc1,.,.,.,.
CC1(C)Cc2nc3sc4c(N5CCNCC5)ncnc4c3cc2CS1,.,.,.,44
Oc1ccc(/C=N/Nc2nc3ccccc3[nH]2)c(O)c1,.,65.3,.,.
C=CCn1c(C)cc(C(=O)COc2ccc(C)nc2[N+](=O)[O-])c1C,.,.,.,.
CC1=NN(C(=O)c2ccccc2)C(C)(C)C1,.,.,.,.
SMILES,FBW7 act,MITF primary,GPR151 ag,TEAD-YAP inh
O=C(Nc1nc(-c2cccs2)cs1)c1ccncc1,.,.,.,35
COc1cc(CN2CCN(c3ccccc3C)CC2)cc(OC)c1OC,.,.,.,.
CCOC(=O)C1=C(c2ccc(C)cc2)C(=O)c2ccccc2C1=O,.,.,.,.
COCCNc1nccn2c(-c3ccccc3CO)cnc12,.,.,.,.
Nc1cc(S(=O)(=O)O)c(O)c2c1C(=O)c1c(O)c(S(=O)(=O)O)cc(N)c1C2=O,.,60.6,.,.
CC(=O)Nc1ccc(-n2c(C)cc(C=O)c2C)cc1,.,.,.,.
CC1=C(C(=O)OC2CCCCC2)C(c2ccc(Cl)cc2)NC(=O)N1 (configuration not stated),.,.,.,.
CCn1c(=O)cc(SCC(=O)NCc2cccs2)c2ccccc21,.,.,.,43
COc1ncccc1C(=O)Nc1onc2c1CSC2,.,.,.,.
C/C(=N\NC(=O)COc1ccc(Cl)cc1Br)c1ccccc1,.,.,.,.
Cc1[nH]ncc1-c1ccc2cnc(Nc3ccc(-n4cnc(N5CCOCC5)n4)cc3)nc2c1,.,.,.,85
O=[N+]([O-])c1c(N2CCCC2)ncnc1N1CCCC1,.,.,.,.
O=[N+]([O-])c1cccc(/C=N/Nc2ccccn2)c1O,.,94,.,78
CC(=O)c1c(C)[nH]c(C(=O)CN(C)Cc2c(F)cccc2Cl)c1C,.,.,.,48.6
C=CCN1C(=S)N(c2ccc(Cl)cc2)C(=O)C1CC(=O)Nc1ccc(OCCC)cc1 (configuration not stated),.,.,.,.
c1cc(-n2cnc(N3CCOCC3)n2)ccc1Nc1ncc2ccc(-c3cn[nH]n3)cc2n1,.,.,.,68
Cc1nc(C)c(C(=O)N(Cc2ccco2)C(C(=O)NC(C)(C)C)c2ccccc2)s1 (configuration not stated),.,.,.,.
Oc1cccnc1NC(c1ccccc1F)c1ccc2cccnc2c1O (configuration not stated),.,.,.,35.8
CCc1cccc(OCC(=O)Nc2ccccc2C(=O)O)c1,.,.,.,.
CCOc1ccc(S(=O)(=O)n2cnc3cc(C)c(C)cc32)cc1,.,.,.,34
COC(=O)c1sc(NC(=O)c2ccc(OC)cc2)nc1C,.,.,.,.
Cc1ccc(-c2cc3nccc(C4CCNCC4)n3n2)cc1,.,.,.,.
COc1cc(-c2cncc(-c3ccccc3N(C)C)n2)cc(OC)c1OC,.,.,.,.
Cc1ccc(N2CCN(C(=O)Cc3nn(C)c(=O)c4ccccc34)CC2C)cc1 (configuration not stated),.,.,.,38
O=C(C(O)c1ccc(Cl)cc1)N1CCC(Nc2ccc3[nH]ncc3c2)CC1 (configuration not stated),.,.,.,.
SMILES,FBW7 act,MITF primary,GPR151 ag,TEAD-YAP inh
O=C(c1ccccc1)n1c(=S)nc2ccccn21,.,.,.,40.2
CC1=C(C#N)C(=O)NC(=O)/C1=C\c1ccc(-c2ccc(S(=O)(=O)O)cc2)o1,.,59,.,.
Cc1cc(/C=C2\SC(=Nc3ccccc3)NC2=O)c(C)n1-c1ccccc1,.,.,.,53.2
Cc1ccc(C(=O)CN(C(=O)CCl)c2ccccc2)cc1,.,.,.,36.4
O=C(c1ccc(Br)cc1)N(Cc1cccc(Cl)c1)C1CCS(=O)(=O)C1 (configuration not stated),.,.,.,.
CC(C)Cc1ccc(C(C)C(=O)O)cc1 (configuration not stated),.,.,.,.
CCC(OC(=O)CNC(=O)c1ccco1)C(=O)c1ccccc1 (configuration not stated),.,.,.,.
CCC(CC)NC(=O)c1cccc(I)c1,.,.,.,34
Cc1nnc(NC(=O)CCCOc2ccc(Cl)cc2C)s1,.,.,.,.
COc1ccccc1C(=O)Nc1cc(C(=O)c2ccccc2)ccc1N1CCOCC1,.,.,.,.
C=C(C)C(=O)Nc1sc(C)c(-c2ccccc2)c1C(N)=O,.,.,.,.
CN(C)C(=O)n1nnc2ccccc21,.,.,.,58.7
Cc1cc(C2C(C#N)=C(N)N(N(C)C)C3=C2C(=O)CC(c2ccccc2)C3)c(C)s1 (configuration not stated),.,.,.,55

# Screening data as filed in PubChem BioAssay.
